# Assay results from the supplement of paper PMC8728848.
# The full list was thinned out, with the strongest signals kept by preference.
# Key:
# Test in all cases: glycan array binding signal (z-score within array); higher = stronger binding
# Details in all cases: glycan notation: IUPAC condensed, linker removed
# [1] = target: Fuc(a1-2)Gal(b1-3)GlcNAc
# In short: (§1)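 From the Consortium for Functional Glycomics database, 3228 arrays were curated, keeping only those whose protein sequence was available. Binding is given as a within-array Z-score averaged across arrays sharing a protein sequence and across linkers. Negative Z-scores can be read as non-binding.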
# [2] = target: Fuc(a1-2)Gal(b1-3)GlcNAc(b1-2)Man(a1-3)[Fuc(a1-2)Gal(b1-3)GlcNAc(b1-2)Man(a1-6)]Man(b1-4)GlcNAc(b1-4)GlcNAc
# In short: as §1
# [3] = target: Fuc(a1-2)Gal(b1-3)GlcNAc(b1-3)Gal(b1-4)Glc
# In short: as §1
# [4] = target: Fuc(a1-2)Gal(b1-3)GlcNAc(b1-3)[Gal(b1-4)GlcNAc(b1-6)]Gal(b1-4)Glc
# In short: as §1
# [5] = target: Fuc(a1-2)Gal(b1-3)GlcNAc(b1-3)[Neu5Ac(a2-6)Gal(b1-4)GlcNAc(b1-6)]Gal(b1-4)Glc
# In short: as §1
# [6] = target: Fuc(a1-2)Gal(b1-4)GlcNAc(b1-2)[Fuc(a1-2)Gal(b1-4)GlcNAc(b1-4)]Man(a1-3)[Fuc(a1-2)Gal(b1-4)GlcNAc(b1-2)Man(a1-6)]Man(b1-4)GlcNAc(b1-4)GlcNAc
# In short: as §1
# [7] = target: Fuc(a1-2)Gal(b1-4)GlcNAc(b1-3)Gal(b1-4)GlcNAc(b1-3)Gal(b1-4)GlcNAc
# In short: as §1
# [8] = target: Fuc(a1-2)[Gal(a1-3)]Gal(b1-3)GlcNAc
# In short: as §1
# [9] = target: Fuc(a1-2)[Gal(a1-3)]Gal(b1-3)GlcNAc(b1-6)GalNAc
# In short: as §1
# [10] = target: Fuc(a1-2)[GalNAc(a1-3)]Gal(b1-3)GlcNAc(b1-6)GalNAc
# In short: as §1
# [11] = target: Fuc(a1-2)[GalNAc(a1-3)]Gal(b1-4)[Fuc(a1-3)]GlcNAc(b1-3)GalNAc
# In short: as §1
# [12] = target: Gal(a1-4)Gal(b1-4)GlcNAc
# In short: as §1
# [13] = target: Gal(b1-3)GlcNAc(a1-3)Gal(b1-4)GlcNAc
# In short: as §1
# [14] = target: Gal(b1-3)GlcNAc(b1-3)Gal(b1-4)GlcNAc(b1-3)Gal(b1-4)GlcNAc(b1-2)[Gal(b1-3)GlcNAc(b1-3)Gal(b1-4)GlcNAc(b1-3)Gal(b1-4)GlcNAc(b1-6)]Man(a1-6)[Gal(b1-3)GlcNAc(b1-3)Gal(b1-4)GlcNAc(b1-3)Gal(b1-4)GlcNAc(b1-2)Man(a1-3)]Man(b1-4)GlcNAc(b1-4)[Fuc(a1-6)]GlcNAc
# In short: as §1
# [15] = target: Gal(b1-3)GlcNAc(b1-3)Gal(b1-4)GlcNAc(b1-6)[Gal(b1-3)GlcNAc(b1-3)]Gal(b1-4)Glc
# In short: as §1
# [16] = target: Gal(b1-3)[Fuc(a1-4)]GlcNAc(b1-3)Gal(b1-4)GlcNAc
# In short: as §1
# [17] = target: Gal(b1-4)GlcNAc(b1-2)[Gal(b1-4)GlcNAc(b1-4)]Man(a1-3)[GlcNAc(b1-4)][Gal(b1-4)GlcNAc(b1-2)Man(a1-6)]Man(b1-4)GlcNAc(b1-4)GlcNAc
# In short: as §1
# [18] = target: Gal(b1-4)GlcNAc(b1-2)[Gal(b1-4)GlcNAc(b1-6)]Man(a1-6)[Gal(b1-4)GlcNAc(b1-2)Man(a1-3)]Man(b1-4)GlcNAc(b1-4)[Fuc(a1-6)]GlcNAc
# In short: as §1
# [19] = target: Gal(b1-4)GlcNAc(b1-3)Gal(b1-4)GlcNAc(b1-3)Gal(b1-4)GlcNAc
# In short: as §1
# [20] = target: Gal(b1-4)GlcNAc(b1-3)Gal(b1-4)GlcNAc(b1-3)Gal(b1-4)GlcNAc(b1-3)Gal(b1-4)GlcNAc(b1-3)Gal(b1-4)GlcNAc(b1-2)[Gal(b1-4)GlcNAc(b1-3)Gal(b1-4)GlcNAc(b1-3)Gal(b1-4)GlcNAc(b1-3)Gal(b1-4)GlcNAc(b1-3)Gal(b1-4)GlcNAc(b1-6)]Man(a1-6)[Gal(b1-4)GlcNAc(b1-3)Gal(b1-4)GlcNAc(b1-3)Gal(b1-4)GlcNAc(b1-3)Gal(b1-4)GlcNAc(b1-3)Gal(b1-4)GlcNAc(b1-2)Man(a1-3)]Man(b1-4)GlcNAc(b1-4)[Fuc(a1-6)]GlcNAc
# In short: as §1
# [21] = target: Gal3S(b1-3)GalNAc
# In short: as §1
# [22] = target: GalNAc(a1-3)GalNAc(b1-3)Gal(a1-4)Gal(b1-4)Glc
# In short: as §1
# [23] = target: GlcA3S(b1-3)Gal(b1-4)GlcNAc(b1-3)Gal(b1-4)Glc
# In short: as §1
# [24] = target: GlcNAc(b1-2)[GlcNAc(b1-4)]Man(a1-3)[GlcNAc(b1-4)][GlcNAc(b1-2)Man(a1-6)]Man(b1-4)GlcNAc(b1-4)GlcNAc
# In short: as §1
# [25] = target: GlcNAc(b1-3)Gal(b1-4)GlcNAc(b1-3)Gal(b1-4)GlcNAc(b1-3)GalNAc
# In short: as §1
# [26] = target: GlcNAc(b1-3)[GlcNAc(b1-6)]GalNAc
# In short: as §1
# [27] = target: Kdn(a2-3)Gal(b1-4)Glc
# In short: as §1
# [28] = target: Man(a1-2)Man(a1-3)Man
# In short: as §1
# [29] = target: Man(a1-3)[Man(a1-6)]Man(a1-6)[Man(a1-3)]Man
# In short: as §1
# [30] = target: Man(b1-4)GlcNAc
# In short: as §1
# [31] = target: Neu5Ac(a2-3)Gal(b1-3)[Fuc(a1-4)]GlcNAc
# In short: as §1
# [32] = target: Neu5Ac(a2-3)Gal(b1-4)GlcNAc(b1-2)Man(a1-3)[Neu5Ac(a2-3)Gal(b1-4)GlcNAc(b1-2)Man(a1-6)]Man(b1-4)GlcNAc(b1-4)[Fuc(a1-6)]GlcNAc
# In short: as §1
# [33] = target: Neu5Ac(a2-3)Gal(b1-4)GlcNAc(b1-2)[Neu5Ac(a2-3)Gal(b1-4)GlcNAc(b1-4)]Man(a1-3)[GlcNAc(b1-4)][Neu5Ac(a2-3)Gal(b1-4)GlcNAc(b1-2)[Neu5Ac(a2-3)Gal(b1-4)GlcNAc(b1-6)]Man(a1-6)]Man(b1-4)GlcNAc(b1-4)GlcNAc
# In short: as §1
# [34] = target: Neu5Ac(a2-3)Gal(b1-4)GlcNAc(b1-3)Gal(b1-4)GlcNAc(b1-3)Gal(b1-4)GlcNAc
# In short: as §1
# [35] = target: Neu5Ac(a2-3)Gal(b1-4)GlcNAc(b1-6)[Neu5Ac(a2-3)Gal(b1-3)]GalNAc
# In short: as §1
# [36] = target: Neu5Ac(a2-3)Gal(b1-4)[Fuc(a1-3)]GlcNAc(b1-3)Gal(b1-4)[Fuc(a1-3)]GlcNAc(b1-3)Gal(b1-4)[Fuc(a1-3)]GlcNAc
# In short: as §1
# [37] = target: Neu5Ac(a2-6)Gal(b1-4)GlcNAc(b1-3)Gal(b1-3)GlcNAc
# In short: as §1
# [38] = target: Neu5Ac(a2-6)Gal(b1-4)GlcNAc(b1-3)Gal(b1-4)GlcNAc(b1-3)[Neu5Ac(a2-6)Gal(b1-4)GlcNAc(b1-3)Gal(b1-4)GlcNAc(b1-6)]GalNAc
# In short: as §1
# [39] = target: Neu5Ac(a2-6)GalNAc
# In short: as §1
# [40] = target: Neu5Ac(a2-8)Neu5Ac(a2-3)Gal(b1-4)Glc
# In short: as §1
# [41] = target: Neu5Ac(a2-8)Neu5Ac(a2-8)Neu5Ac(a2-3)[Gal(b1-3)GalNAc(b1-4)]Gal(b1-4)Glc
# In short: as §1
binder,measurement,setting,value
"FliC (Pseudomonas aeruginosa), P72151 (protein) MALTVNTNIASLNTQRNLNASSNDLNTSLQRLTTGYRINSAKDDAAGLQISNRLSNQISGLNVATRNANDGISLAQTAEGALQQSTNILQRIRDLALQSANGSNSDADRAALQKEVAAQQAELTRISDTTTFGGRKLLDGSFGTTSFQVGSNAYETIDISLQNASASAIGSYQVGSNGAGTVASVAGTATASGIASGTVNLVGGGQVKNIAIAAGDSAKAIAEKMDGAIPNLSARARTVFTADVSGVTGGSLNFDVTVGSNTVSLAGVTSTQDLADQLNSNSSKLGITASINDKGVLTITSATGENVKFGAQTGTATAGQVAVKVQGSDGKFEAAAKNVVAAGTAATTTIVTGYVQLNSPTAYSVSGTGTQASQVFGNASAAQKSSVASVDISTADGAQNAIAVVDNALAAIDAQRADLGAVQNRFKNTIDNLTNISENATNARSRIKDTDFAAETAALSKNQVLQQAGTAILAQANQLPQAVLSLLR",glycan array binding signal (z-score),[1],-0.166
same,glycan array binding signal (z-score),[2],-0.133
same,glycan array binding signal (z-score),[3],-0.154
same,glycan array binding signal (z-score),[4],-0.067
same,glycan array binding signal (z-score),[5],2.82
same,glycan array binding signal (z-score),[6],-0.117
same,glycan array binding signal (z-score),[7],-0.151
same,glycan array binding signal (z-score),[8],-0.118
same,glycan array binding signal (z-score),[9],0.094
same,glycan array binding signal (z-score),[10],2.71
same,glycan array binding signal (z-score),[11],-0.134
same,glycan array binding signal (z-score),[12],0.061
same,glycan array binding signal (z-score),[13],-0.119
same,glycan array binding signal (z-score),[14],2.32
same,glycan array binding signal (z-score),[15],-0.165
same,glycan array binding signal (z-score),[16],-0.193
same,glycan array binding signal (z-score),[17],-0.178
same,glycan array binding signal (z-score),[18],1.27
same,glycan array binding signal (z-score),[19],-0.189
same,glycan array binding signal (z-score),[20],3.23
same,glycan array binding signal (z-score),[21],-0.09
same,glycan array binding signal (z-score),[22],-0.183
same,glycan array binding signal (z-score),[23],-0.191
same,glycan array binding signal (z-score),[24],1.69
same,glycan array binding signal (z-score),[25],-0.143
same,glycan array binding signal (z-score),[26],-0.16
same,glycan array binding signal (z-score),[27],-0.115
same,glycan array binding signal (z-score),[28],-0.16
same,glycan array binding signal (z-score),[29],-0.152
same,glycan array binding signal (z-score),[30],-0.177
same,glycan array binding signal (z-score),[31],-0.192
same,glycan array binding signal (z-score),[32],20.9
same,glycan array binding signal (z-score),[33],8.36
same,glycan array binding signal (z-score),[34],0.251
same,glycan array binding signal (z-score),[35],0.476
same,glycan array binding signal (z-score),[36],3.22
same,glycan array binding signal (z-score),[37],-0.117
same,glycan array binding signal (z-score),[38],-0.127
same,glycan array binding signal (z-score),[39],1.71
same,glycan array binding signal (z-score),[40],2.98
same,glycan array binding signal (z-score),[41],-0.227
